# According to paper PMC7862700, “An all-to-all approach to the identification of sequence-specific readers for epigenetic DNA modifications on cytosine”:
# Experiments:
# Assay in all cases: DAPPL (digital affinity profiling via proximity ligation, sequencing); 10 mM Tris-HCl pH 7.5, 50 mM NaCl, 1 mM DTT, 4% glycerol, room temperature, 30 min; GST-TFs on glutathione beads, 16-mer random dsDNA library, 0.1% formaldehyde crosslink after washing; high values mean tight binding
# FLI1 = target: T1, FLI1 (Homo sapiens, UniProt Q01543 1-452); conditions: protein: recombinant; tags: N-terminal GST; dsDNA, one strand shown
# T1 sequence: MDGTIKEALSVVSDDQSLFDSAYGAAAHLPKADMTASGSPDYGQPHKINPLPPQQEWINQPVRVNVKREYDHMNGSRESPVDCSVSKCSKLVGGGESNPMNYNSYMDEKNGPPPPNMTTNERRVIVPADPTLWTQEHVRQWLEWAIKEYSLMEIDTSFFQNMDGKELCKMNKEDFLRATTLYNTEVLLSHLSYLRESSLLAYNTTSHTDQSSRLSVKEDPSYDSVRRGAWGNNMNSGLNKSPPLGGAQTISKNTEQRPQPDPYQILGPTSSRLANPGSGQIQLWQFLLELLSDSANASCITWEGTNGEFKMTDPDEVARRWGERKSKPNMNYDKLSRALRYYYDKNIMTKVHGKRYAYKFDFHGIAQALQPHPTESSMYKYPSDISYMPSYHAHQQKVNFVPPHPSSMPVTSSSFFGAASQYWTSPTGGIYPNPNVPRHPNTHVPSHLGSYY
# Procedure, shortened: (§1)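 Human transcription factors fused to GST were expressed in yeast, captured on glutathione beads, given DNA barcodes and pooled with a GST-only negative control. Pools were incubated with 200 nmole of a 16-mer random double-stranded DNA library in Tris/NaCl/DTT/glycerol buffer at room temperature for 30 min. They were then washed, crosslinked with 0.1% formaldehyde, proximity-ligated (BsaI/T4 ligase, 1 h, 37 °C), PCR-amplified and sequenced on an Illumina NextSeq500. Binding signal is each 6-mer's read frequency for a factor divided by its frequency for the GST control.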
# ELK1 = target: T2, ELK1 (Homo sapiens, UniProt P19419 1-428); conditions: protein: recombinant; tags: N-terminal GST; dsDNA, one strand shown
# T2 sequence: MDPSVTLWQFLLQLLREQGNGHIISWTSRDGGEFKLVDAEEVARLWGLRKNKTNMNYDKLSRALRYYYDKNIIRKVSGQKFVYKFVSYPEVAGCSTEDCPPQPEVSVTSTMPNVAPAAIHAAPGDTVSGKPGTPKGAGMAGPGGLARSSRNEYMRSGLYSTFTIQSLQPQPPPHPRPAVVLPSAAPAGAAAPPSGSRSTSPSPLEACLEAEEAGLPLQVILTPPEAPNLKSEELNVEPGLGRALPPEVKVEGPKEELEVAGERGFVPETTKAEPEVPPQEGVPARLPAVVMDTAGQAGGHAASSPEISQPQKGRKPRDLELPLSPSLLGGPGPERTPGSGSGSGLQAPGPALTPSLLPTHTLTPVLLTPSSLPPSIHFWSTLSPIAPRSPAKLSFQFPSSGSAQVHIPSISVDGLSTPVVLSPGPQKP
# Procedure, shortened: as §1
# GABPA = target: T3, GABPA (Homo sapiens, UniProt Q06546 1-454); conditions: protein: recombinant; tags: N-terminal GST; dsDNA, one strand shown
# T3 sequence: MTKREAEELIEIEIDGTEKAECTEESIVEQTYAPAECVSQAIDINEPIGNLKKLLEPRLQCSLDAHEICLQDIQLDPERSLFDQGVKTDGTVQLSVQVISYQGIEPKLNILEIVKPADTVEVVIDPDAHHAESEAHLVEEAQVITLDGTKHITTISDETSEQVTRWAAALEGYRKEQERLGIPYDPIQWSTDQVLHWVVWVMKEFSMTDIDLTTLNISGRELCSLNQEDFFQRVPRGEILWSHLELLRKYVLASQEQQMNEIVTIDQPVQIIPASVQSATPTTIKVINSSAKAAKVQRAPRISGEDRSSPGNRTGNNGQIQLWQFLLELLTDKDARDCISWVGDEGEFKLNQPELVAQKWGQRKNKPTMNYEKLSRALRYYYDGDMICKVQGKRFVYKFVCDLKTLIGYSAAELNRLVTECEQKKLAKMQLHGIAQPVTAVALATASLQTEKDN
# Procedure, shortened: as §1
# ERG = target: T4, ERG (Homo sapiens, UniProt P11308 1-479); conditions: protein: recombinant; tags: N-terminal GST; dsDNA, one strand shown
# T4 sequence: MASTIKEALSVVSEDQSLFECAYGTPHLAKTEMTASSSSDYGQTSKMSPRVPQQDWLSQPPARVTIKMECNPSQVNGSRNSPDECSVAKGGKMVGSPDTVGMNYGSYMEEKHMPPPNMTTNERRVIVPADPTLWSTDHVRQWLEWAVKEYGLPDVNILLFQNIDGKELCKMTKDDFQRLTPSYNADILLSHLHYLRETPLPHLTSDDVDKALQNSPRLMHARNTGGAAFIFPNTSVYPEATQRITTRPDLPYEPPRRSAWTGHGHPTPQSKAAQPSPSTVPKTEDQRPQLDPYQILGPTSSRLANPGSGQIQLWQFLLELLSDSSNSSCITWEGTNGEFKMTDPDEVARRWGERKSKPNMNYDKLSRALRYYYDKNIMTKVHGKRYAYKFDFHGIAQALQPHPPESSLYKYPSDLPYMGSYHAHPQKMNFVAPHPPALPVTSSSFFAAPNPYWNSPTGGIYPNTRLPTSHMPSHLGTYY
# Procedure, shortened: as §1
# ELF1 = ELF1 (Homo sapiens, UniProt P32519 1-619); conditions: protein: recombinant; tags: N-terminal GST; dsDNA, one strand shown
# Procedure, shortened: as §1
# EHF = target: T5, EHF (Homo sapiens, UniProt Q9NZC4 1-300); conditions: protein: recombinant; tags: N-terminal GST; dsDNA, one strand shown
# T5 sequence: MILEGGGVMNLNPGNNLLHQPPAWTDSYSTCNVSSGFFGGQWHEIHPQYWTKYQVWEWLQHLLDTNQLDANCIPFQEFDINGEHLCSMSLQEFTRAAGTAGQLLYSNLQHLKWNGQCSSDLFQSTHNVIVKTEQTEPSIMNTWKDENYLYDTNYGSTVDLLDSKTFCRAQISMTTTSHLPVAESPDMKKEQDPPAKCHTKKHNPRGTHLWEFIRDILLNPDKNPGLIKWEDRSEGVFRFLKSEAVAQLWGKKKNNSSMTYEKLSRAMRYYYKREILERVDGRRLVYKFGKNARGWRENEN
# Procedure, shortened: as §1
# SPI1 = SPI1 (Homo sapiens, UniProt P17947 1-270); conditions: protein: recombinant; tags: N-terminal GST; dsDNA, one strand shown
# Procedure, shortened: as §1
# SPIB = SPIB (Homo sapiens, UniProt Q01892 1-262); conditions: protein: recombinant; tags: N-terminal GST; dsDNA, one strand shown
# Procedure, shortened: as §1
# ELK3 = target: T6, ELK3 (Homo sapiens, UniProt P41970 1-407); conditions: protein: recombinant; tags: N-terminal GST; dsDNA, one strand shown
# T6 sequence: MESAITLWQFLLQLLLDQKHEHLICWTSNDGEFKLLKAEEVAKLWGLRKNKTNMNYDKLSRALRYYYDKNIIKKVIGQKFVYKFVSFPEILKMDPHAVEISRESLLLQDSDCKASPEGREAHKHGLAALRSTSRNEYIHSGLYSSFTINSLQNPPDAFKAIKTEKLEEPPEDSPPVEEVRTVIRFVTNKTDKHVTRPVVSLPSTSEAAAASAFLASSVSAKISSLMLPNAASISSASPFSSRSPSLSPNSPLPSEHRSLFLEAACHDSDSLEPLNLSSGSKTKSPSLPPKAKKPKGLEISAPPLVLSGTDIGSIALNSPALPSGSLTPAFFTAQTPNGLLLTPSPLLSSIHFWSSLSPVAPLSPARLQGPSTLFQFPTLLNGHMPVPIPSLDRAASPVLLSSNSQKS
# Procedure, shortened: as §1
# FEV = target: T7, FEV (Homo sapiens, UniProt Q99581 1-238); conditions: protein: recombinant; tags: N-terminal GST; dsDNA, one strand shown
# T7 sequence: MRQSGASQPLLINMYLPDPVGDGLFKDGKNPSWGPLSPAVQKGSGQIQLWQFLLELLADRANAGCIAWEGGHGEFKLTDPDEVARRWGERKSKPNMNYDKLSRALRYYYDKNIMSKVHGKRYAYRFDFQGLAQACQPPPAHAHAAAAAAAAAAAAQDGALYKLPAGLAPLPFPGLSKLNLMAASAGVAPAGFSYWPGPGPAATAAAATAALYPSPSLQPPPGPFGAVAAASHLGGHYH
# Procedure, shortened: as §1
# ETV5 = ETV5 (Homo sapiens, UniProt P41161 1-510); conditions: protein: recombinant; tags: N-terminal GST; dsDNA, one strand shown
# Procedure, shortened: as §1
# HSF1 = HSF1 (Homo sapiens, UniProt Q00613 1-529); conditions: protein: recombinant; tags: N-terminal GST; chain copies: 3; dsDNA, one strand shown
# Procedure, shortened: as §1
# SPIC = target: T8, SPIC (Homo sapiens, UniProt Q8N5J4 1-248); conditions: protein: recombinant; tags: N-terminal GST; dsDNA, one strand shown
# T8 sequence: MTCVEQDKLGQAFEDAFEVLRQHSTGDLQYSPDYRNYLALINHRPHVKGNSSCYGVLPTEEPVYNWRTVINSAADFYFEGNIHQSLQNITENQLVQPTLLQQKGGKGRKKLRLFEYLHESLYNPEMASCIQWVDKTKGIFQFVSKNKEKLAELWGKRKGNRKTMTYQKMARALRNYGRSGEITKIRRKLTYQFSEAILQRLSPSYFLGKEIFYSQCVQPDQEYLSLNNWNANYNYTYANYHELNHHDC
# Procedure, shortened: as §1
# ELF4 = ELF4 (Homo sapiens, UniProt Q99607 1-663); conditions: protein: recombinant; tags: N-terminal GST; dsDNA, one strand shown
# Procedure, shortened: as §1
# ELK4 = target: T9, ELK4 (Homo sapiens, UniProt P28324-2 1-405); conditions: protein: recombinant; tags: N-terminal GST; dsDNA, one strand shown
# T9 sequence: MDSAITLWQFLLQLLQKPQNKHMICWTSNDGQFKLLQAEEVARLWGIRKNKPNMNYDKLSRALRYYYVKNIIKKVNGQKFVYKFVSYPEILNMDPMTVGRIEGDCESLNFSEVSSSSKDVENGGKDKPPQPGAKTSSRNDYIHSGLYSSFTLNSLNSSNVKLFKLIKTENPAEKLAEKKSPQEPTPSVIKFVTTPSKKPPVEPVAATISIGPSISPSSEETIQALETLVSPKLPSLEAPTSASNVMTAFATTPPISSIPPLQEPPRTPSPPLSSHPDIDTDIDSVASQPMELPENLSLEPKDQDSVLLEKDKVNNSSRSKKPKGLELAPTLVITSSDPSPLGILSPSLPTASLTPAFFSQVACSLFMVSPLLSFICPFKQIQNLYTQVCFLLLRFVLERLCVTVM
# Procedure, shortened: as §1
# ETV2 = target: T10, ETV2 (Homo sapiens, UniProt O00321 1-342); conditions: protein: recombinant; tags: N-terminal GST; dsDNA, one strand shown
# T10 sequence: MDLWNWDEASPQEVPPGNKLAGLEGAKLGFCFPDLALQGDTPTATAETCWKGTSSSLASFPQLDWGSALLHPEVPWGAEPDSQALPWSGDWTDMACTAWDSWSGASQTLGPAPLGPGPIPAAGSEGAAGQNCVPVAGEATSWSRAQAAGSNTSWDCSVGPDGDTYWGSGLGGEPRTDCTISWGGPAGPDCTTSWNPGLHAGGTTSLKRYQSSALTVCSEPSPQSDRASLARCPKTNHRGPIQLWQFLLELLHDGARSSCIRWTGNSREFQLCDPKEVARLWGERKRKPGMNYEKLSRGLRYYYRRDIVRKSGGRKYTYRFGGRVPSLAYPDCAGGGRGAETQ
# Procedure, shortened: as §1
# ELF3 = target: T11, ELF3 (Homo sapiens, UniProt P78545 1-371); conditions: protein: recombinant; tags: N-terminal GST; dsDNA, one strand shown
# T11 sequence: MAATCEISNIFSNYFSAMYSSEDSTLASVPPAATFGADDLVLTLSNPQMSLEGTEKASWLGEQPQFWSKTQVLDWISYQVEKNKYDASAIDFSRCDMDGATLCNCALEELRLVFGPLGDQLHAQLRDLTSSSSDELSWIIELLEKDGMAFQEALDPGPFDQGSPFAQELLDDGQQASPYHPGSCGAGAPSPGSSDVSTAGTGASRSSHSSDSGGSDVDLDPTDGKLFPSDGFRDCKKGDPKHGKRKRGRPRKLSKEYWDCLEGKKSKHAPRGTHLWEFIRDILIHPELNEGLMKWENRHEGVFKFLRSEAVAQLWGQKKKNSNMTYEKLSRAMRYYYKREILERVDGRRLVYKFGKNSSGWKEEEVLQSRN
# Procedure, shortened: as §1
# CRX = CRX (Homo sapiens, UniProt O43186 1-299); conditions: protein: recombinant; tags: N-terminal GST; dsDNA, one strand shown
# Procedure, shortened: as §1
# ETV1 = ETV1 (Homo sapiens, UniProt P50549 1-477); conditions: protein: recombinant; tags: N-terminal GST; dsDNA, one strand shown
# Procedure, shortened: as §1
# ETV5, sequence (P41161 whole entry): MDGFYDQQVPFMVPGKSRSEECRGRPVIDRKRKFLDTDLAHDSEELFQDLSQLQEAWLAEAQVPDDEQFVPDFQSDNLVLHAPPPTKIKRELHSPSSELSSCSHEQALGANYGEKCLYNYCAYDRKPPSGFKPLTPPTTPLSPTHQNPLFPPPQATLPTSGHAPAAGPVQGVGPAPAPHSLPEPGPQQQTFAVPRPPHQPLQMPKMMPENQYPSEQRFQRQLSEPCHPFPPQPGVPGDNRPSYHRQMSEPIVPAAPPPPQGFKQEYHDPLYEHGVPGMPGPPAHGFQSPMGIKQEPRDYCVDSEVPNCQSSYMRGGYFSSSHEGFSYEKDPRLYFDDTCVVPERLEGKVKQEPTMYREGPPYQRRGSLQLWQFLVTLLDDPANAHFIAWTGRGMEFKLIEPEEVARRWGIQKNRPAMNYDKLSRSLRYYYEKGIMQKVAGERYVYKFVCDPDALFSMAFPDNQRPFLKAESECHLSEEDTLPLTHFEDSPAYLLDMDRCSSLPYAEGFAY
# HSF1, sequence (Q00613 whole entry): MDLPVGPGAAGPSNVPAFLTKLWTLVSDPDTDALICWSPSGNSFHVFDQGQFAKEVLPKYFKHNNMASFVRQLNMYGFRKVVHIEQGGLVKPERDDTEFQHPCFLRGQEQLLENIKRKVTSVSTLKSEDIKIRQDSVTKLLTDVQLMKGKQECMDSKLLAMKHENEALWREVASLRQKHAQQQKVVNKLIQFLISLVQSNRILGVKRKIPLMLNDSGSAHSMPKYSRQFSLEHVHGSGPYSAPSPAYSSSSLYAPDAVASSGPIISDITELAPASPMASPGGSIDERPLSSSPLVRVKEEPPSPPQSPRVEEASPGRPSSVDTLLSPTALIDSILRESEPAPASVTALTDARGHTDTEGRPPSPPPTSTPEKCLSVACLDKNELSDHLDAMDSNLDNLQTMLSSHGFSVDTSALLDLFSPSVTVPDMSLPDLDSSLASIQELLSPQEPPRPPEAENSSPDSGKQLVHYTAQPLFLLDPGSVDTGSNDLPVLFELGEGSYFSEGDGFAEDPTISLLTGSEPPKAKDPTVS
# ELF4, sequence (Q99607 whole entry): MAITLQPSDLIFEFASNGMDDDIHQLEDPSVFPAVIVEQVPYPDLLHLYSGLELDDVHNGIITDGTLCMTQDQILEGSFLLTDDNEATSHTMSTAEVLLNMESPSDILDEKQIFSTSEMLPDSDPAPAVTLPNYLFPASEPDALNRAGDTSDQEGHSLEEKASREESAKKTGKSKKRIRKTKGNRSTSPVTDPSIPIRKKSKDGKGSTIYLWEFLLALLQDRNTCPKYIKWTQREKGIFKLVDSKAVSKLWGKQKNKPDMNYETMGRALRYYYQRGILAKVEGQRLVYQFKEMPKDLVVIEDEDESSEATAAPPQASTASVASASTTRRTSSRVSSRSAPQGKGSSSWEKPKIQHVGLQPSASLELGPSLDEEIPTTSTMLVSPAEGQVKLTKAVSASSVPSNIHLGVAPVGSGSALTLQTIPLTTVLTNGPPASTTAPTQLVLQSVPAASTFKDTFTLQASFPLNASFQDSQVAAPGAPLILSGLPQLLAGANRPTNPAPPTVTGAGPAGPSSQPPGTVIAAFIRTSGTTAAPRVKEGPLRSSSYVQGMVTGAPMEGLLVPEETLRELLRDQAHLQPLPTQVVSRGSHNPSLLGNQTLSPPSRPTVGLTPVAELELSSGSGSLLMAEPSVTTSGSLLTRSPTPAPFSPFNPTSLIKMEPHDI
# CRX, sequence (O43186 whole entry): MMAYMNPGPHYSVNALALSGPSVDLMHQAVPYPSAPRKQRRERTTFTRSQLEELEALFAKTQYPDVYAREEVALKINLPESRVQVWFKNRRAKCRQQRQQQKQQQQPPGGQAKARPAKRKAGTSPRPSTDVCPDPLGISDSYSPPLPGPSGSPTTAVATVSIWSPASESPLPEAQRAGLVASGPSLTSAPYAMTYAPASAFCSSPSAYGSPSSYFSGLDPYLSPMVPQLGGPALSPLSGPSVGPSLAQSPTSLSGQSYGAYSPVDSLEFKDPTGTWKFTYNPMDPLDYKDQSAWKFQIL
# SPIB, sequence (Q01892 whole entry): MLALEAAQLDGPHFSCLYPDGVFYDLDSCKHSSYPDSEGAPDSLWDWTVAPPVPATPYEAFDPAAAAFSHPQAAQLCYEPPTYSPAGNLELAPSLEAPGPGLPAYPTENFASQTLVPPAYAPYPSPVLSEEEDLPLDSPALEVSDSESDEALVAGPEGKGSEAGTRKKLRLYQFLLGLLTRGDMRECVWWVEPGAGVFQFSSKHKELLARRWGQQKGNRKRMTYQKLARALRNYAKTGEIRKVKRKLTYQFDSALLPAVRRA
# ELF1, sequence (P32519 whole entry): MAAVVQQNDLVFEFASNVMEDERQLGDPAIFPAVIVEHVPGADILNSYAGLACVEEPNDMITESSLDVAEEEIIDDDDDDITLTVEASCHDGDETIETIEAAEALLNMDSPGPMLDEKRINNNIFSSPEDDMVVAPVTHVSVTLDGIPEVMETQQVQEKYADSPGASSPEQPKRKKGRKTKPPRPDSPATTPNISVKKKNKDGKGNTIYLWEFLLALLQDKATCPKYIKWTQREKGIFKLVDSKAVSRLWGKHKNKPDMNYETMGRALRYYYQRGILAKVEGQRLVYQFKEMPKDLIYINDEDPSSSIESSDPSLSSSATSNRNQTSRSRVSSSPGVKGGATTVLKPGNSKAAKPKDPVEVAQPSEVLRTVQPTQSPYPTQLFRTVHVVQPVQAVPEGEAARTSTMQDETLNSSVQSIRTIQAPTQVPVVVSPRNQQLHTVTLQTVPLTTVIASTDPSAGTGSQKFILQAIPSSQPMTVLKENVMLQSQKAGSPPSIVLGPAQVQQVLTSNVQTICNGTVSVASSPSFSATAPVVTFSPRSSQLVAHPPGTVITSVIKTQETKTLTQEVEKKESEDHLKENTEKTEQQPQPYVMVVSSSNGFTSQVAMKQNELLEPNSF
# ETV1, sequence (P50549 whole entry): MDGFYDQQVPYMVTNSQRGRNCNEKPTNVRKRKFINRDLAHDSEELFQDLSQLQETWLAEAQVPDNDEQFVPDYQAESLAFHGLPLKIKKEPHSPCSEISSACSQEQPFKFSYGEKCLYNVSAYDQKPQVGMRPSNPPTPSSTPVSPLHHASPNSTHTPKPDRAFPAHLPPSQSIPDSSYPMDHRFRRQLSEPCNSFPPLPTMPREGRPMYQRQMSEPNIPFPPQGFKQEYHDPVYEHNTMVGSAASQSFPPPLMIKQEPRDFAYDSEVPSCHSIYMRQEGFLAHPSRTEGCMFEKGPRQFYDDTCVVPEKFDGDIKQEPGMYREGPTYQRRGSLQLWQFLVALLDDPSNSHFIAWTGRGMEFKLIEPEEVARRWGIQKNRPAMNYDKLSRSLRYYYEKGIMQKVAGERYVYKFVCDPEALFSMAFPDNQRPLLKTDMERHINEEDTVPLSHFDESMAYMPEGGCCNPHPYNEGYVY
sequence,measurement,setting,value
ACGATT,binding signal,FLI1,"1.44 fold enrichment (6-mer frequency, TF over GST control)"
same,binding signal,ELK1,"1.31 fold enrichment (6-mer frequency, TF over GST control)"
same,binding signal,GABPA,"1.29 fold enrichment (6-mer frequency, TF over GST control)"
same,binding signal,ERG,"1.34 fold enrichment (6-mer frequency, TF over GST control)"
same,binding signal,ELF1,"1.32 fold enrichment (6-mer frequency, TF over GST control)"
same,binding signal,EHF,"1.32 fold enrichment (6-mer frequency, TF over GST control)"
same,binding signal,SPI1,"1.31 fold enrichment (6-mer frequency, TF over GST control)"
same,binding signal,SPIB,"1.3 fold enrichment (6-mer frequency, TF over GST control)"
same,binding signal,ELK3,"1.38 fold enrichment (6-mer frequency, TF over GST control)"
same,binding signal,FEV,"1.28 fold enrichment (6-mer frequency, TF over GST control)"
same,binding signal,ETV5,"1.36 fold enrichment (6-mer frequency, TF over GST control)"
same,binding signal,HSF1,"1.69 fold enrichment (6-mer frequency, TF over GST control)"
same,binding signal,SPIC,"1.39 fold enrichment (6-mer frequency, TF over GST control)"
same,binding signal,ELF4,"1.39 fold enrichment (6-mer frequency, TF over GST control)"
same,binding signal,ELK4,"1.43 fold enrichment (6-mer frequency, TF over GST control)"
same,binding signal,ETV2,"1.24 fold enrichment (6-mer frequency, TF over GST control)"
same,binding signal,ELF3,"1.31 fold enrichment (6-mer frequency, TF over GST control)"
same,binding signal,CRX,"1.99 fold enrichment (6-mer frequency, TF over GST control)"
same,binding signal,ETV1,"1.31 fold enrichment (6-mer frequency, TF over GST control)"
